Screening data: PubChem BioAssay, National Center for Advancing Translational Sciences (NCATS)
PLK1 PBD inh – blocks phosphopeptide binding to human PLK1 polo-box domain | AID 720504 | Potency, µM, for the others: max response, negative = inhibition, actives largely listed as inhibitors | P53350 | Plk1 PBD binding of FITC phosphopeptide, fluorescence polarization | actives 2.8% (n = 360,000); also: series mostly up to about 57 µM; % is scaled to controls: 0 for no effect and ±100 for the full control effect; nearly all actives have a fitted effect of over 65% in size
BAZ2B inh – BAZ2B (human) inhibition; AID 504333; AlphaScreen BAZ2B-H3K14Ac peptide displacement; Potency, µM (top dose mostly 114 µM), for inactives: at the highest dose activity change, negative = inhibition, actives largely listed as inhibitors; actives 4.4% (n = 360,000); also: % is scaled to controls: 0 for no effect and ±100 for the full control effect; nearly all actives have a fitted effect of over 60% in size
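Multi-concentration screen (max 110 uM) measuring displacement of acetylated histone H3 peptide from BAZ2B by AlphaScreen, using 50 nM protein, 50 nM peptide and 10 ug/mL streptavidin donor plus Ni-chelate acceptor beads.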
JMJD2A Tudor – blocks the human JMJD2A Tudor domain; AlphaScreen JMJD2A-Tudor / H3K4me3 peptide binding; actives 4.4% (n = 390,000); Potency, µM (titrated, usually from 114 µM), for inactives: at the top dose activity change, negative = inhibition, usual class: inhibitors; also: % is scaled to controls: 0 for no effect and ±100 for the full control effect; nearly all actives have a fitted effect of over 50% in size
L3MBTL1 block – L3MBTL1 (human) inhibition; Q9Y468; AlphaScreen L3MBTL1–H3K9me1 peptide binding; Potency, µM (doses to about 57.1 µM), for the others: at the top dose activity, negative = inhibition, actives largely listed as inhibitors; actives 0.66% (n = 230,000); AID 485360; also: % is scaled to controls: 0 for no effect and ±100 for the full control effect; nearly all actives have a fitted effect of over 60% in size
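Read-out is AlphaScreen signal from streptavidin donor and nickel chelate acceptor beads (10 ug/mL final each) bridging L3MBTL1 (50 nM) and biotinylated K9-monomethylated H3(1-15) peptide (75 nM), after 30 min compound exposure at room temperature.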
HP1b binding inh – inhibitors of HP1-beta chromodomain binding to methylated histone tails; actives 0.56% (n = 390,000); AlphaScreen HP1-beta / biotin-H3K9me3 peptide binding; P83916; Potency, µM (highest dose often 114 µM), without a hit: top-dose activity change, negative = inhibition, actives largely listed as inhibitors; also: nearly all actives have a fitted effect of over 70% in size
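Compound inhibition of the preformed complex between 50 nM HP1-beta and 50 nM biotinylated H3K9me3 peptide was read by AlphaScreen. Buffer was PBS pH 7.4 with 0.01% Tween-20. Incubations ran 30 min at room temperature, with 10 ug/mL donor/acceptor beads.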
VDR inhibitor – vitamin D3 receptor (human) inhibition. Potency, µM, for inactives: max response, negative = inhibition, actives largely listed as inhibitors. actives 0.93% (n = 400,000). VDR-SRC2-3 peptide fluorescence polarization, 2 h; also: % is scaled to controls: 0 for no effect and ±100 for the full control effect
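Two reagent solutions held at 4 deg C in the dark were dispensed, compounds pinned at 23 nl, and the mixture incubated 2 h at room temperature. Read-out: fluorescence polarization of VDR–SRC2-3 peptide binding.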
Numbers without * were called inactive; ? = inconclusive; . = no result given; [ ] = another dose, or the depositor's remark. In the library only some 6.9% were active in any assay of this set; here they are far more common. Calls follow the shape of the dose curve; as a rule, active = well fitted curve in the direction sought with a large enough effect; inconclusive = small, poorly fitted or top-dose-only effect, or another doubt; inactive = no such curve, though single readings can be large; an effect the other way counts as inactive or inconclusive. Potency is read from the fitted curve at half-maximal effect.

SMILES	PLK1 PBD inh	BAZ2B inh	JMJD2A Tudor	L3MBTL1 block	HP1b binding inh	VDR inhibitor
COc1cccc(-c2cn3ncsc3n2)c1	.	?	-25%	.	16%	2%
COc1ccccc1NC(=O)CCS(=O)(=O)c1ccc2c(c1)NC(=O)C(C)S2 (stereo not drawn)	7%	-12%[57.1 µM]	1%	.	52%	-6%
CCN(CC)c1ccc(NC(=O)CCCOc2cccc(C)c2)cc1	-6%	1%	10µM*	.	?	3%
CCN(CC)CCn1c(NCc2cc(OC)ccc2OC)nc2ccccc21	27µM*	-33%	50µM*	-16%	5%	?
CCOc1ccc(C(C)=O)cc1N1C(=O)C2C(C1=O)C1C=CC2C12CC2 (stereo not drawn)	-4%	50µM*	-1%	0%	29%	-6%
Cc1ccc(C(Nc2ccccn2)c2ccc3cccnc3c2O)cc1 (stereo not drawn)	.	28µM*	20µM*	.	-8%	?
O=S(=O)(c1ccc(Br)cc1Cl)N1CCN(CCO)CC1	-5%	.	-9%	3%	34%	-16%
Cc1cc(Cn2cnc3c2C[C@@H](C(=O)O)N(C(=O)C(c2ccccc2)c2ccccc2)C3)ccc1N	.	.	.	.	.	4%
CC(C)C[C@@H](CN)NC(=O)c1nc[nH]c1C(=O)N[C@@H](C)C(=O)CNC[C@H](CC(C)C)NC(=O)c1nc[nH]c1C(=O)N[C@@H](Cc1ccccc1)C(=O)O	?	.	79µM*	.	48%	-27%
COc1ccc2nc(NC(=O)c3cc(=O)c4ccccc4o3)sc2c1	.	0%	-34%	.	58%	8%
NNC(=O)c1cncn1-c1ccc(F)cc1	-29%	50µM*	?	-1%	57%	-14%
COc1ccc(C(=S)N2CCCCCC2)cc1	27µM*	3%	89µM*	?	?	?
Cc1ccc(-c2nn(-c3cccc([N+](=O)[O-])c3)c3c2cnc2ccc(F)cc23)cc1	.	-4%	-25%	.	35%	12%
COc1ccc(C(=O)N2CCN(Cc3ccccc3C(F)(F)F)CC2)cc1	-18%	?	25µM*	-4%	?	5%
Nc1ccc(C(=O)Nc2ccc(Nc3ccncc3)cc2)cc1	-9%	11%	-25%	-17%	14%	3%
COc1ccc(-c2nc3cc(C)ccn3c2NC(=O)c2cccc(F)c2)cc1	.	-4%	-19%	.	12%	5%
Cc1occc1-c1nnc(SCC(=O)NCC2CCCO2)n1C (stereo not drawn)	30µM*	-3%	56µM*	7%	-6%	-19%
COc1ccc(C)cc1NCc1cccc(OC)c1OC	-8%	45µM*	6.3µM*	-9%	?	-1%
CC(=O)N1CCN(c2ccc(NCc3cccs3)cc2)CC1	?	?	-20%[11.4 µM]	-1%[11.4 µM]	-32%	-18%
COc1ccc(NC(=O)C(=O)NCCC2CCCCN2S(=O)(=O)c2ccccc2)cc1 (stereo not drawn)	-11%	10%	-12%	-3%	14%	-10%
CCC(C(=O)O)c1ccccc1 (stereo not drawn)	.	.	.	.	.	7%
COc1cc(NC(N)=S)c(OC)cc1Cl	-1%	-17%	-5%	-8%	12%	2%
COc1ccc(N2CCN(C(=O)c3cc(S(=O)(=O)N4CCC(C)CC4)cn3C)CC2)cc1	.	?	?	.	4%[57 µM]	8%
CCC(C)C(NC)C(=O)O (stereo not drawn)	.	.	.	.	.	-1%
Cc1ccc(C(C)C)c(OCC(=O)NN=C(CCl)CCl)c1	.	56µM*	.	?	.	.
N#Cc1ccc(CN2CCCC3(CCN(C(=O)c4cnccn4)CC3)C2)cc1	.	.	.	.	.	-14%
CCN(CC)c1ccc(C2Nc3cccc4cccc(c34)N2)c(O)c1	5%	11µM*	35µM*	?	?	13%
COc1cc(CN2CCN(c3cccc(C)c3C)CC2)cc(Br)c1O	3%	?	2µM*	-3%	?	15%
